The campaign covered roughly 5,500 compounds. About 2,000 (36%) were called active. About 18% were inconclusive and are not listed. Cut-off read from the data, not from the text of the source: active = normalized growth mostly below about 0.91 (no sharp cut-off); inconclusive = no clear call, values can overlap the other calls; inactive = mostly above about 0.92. The list shows a part of the results.
Test: chemical genetic growth profiling, strain panel (AID 1159580);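 note: tested at 20 µM; growth read once vehicle control cultures reached saturation at 30 °C; 1 = growth at the plate median or of vehicle wells; lower values mean less growth of the strain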
Conditions: S. cerevisiae deletion strains, growth OD

Measured: normalized growth

COC(=O)C1=COC(OC2OC(CO)C(O)C(O)C2O)C2C(C)CC(=O)C12 (configuration not stated)
inactive: locus YAL021C, strain ccr4, active compounds read low 1.03 | locus YAL026C, strain drs2, active compounds read low 1.02 | locus YAL030W, strain snc1, active compounds read low 1.03 | locus YBL061C, strain skt5, active compounds read low 1.02 | locus YBR009C, strain hhf1, active compounds read low 1.01 | locus YBR023C, strain chs3, active compounds read low 1.03 | locus YBR171W, strain sec66, active compounds read low 1.04 | locus YBR231C, strain swc5, active compounds read low 1.04 | locus YBR279W, strain paf1, active compounds read low 1.03 | locus YCL011C, strain gbp2, active compounds read low 1.03 | locus YCL016C, strain dcc1, active compounds read low 1.02 | locus YCL061C, strain MRC1, active compounds read low 1.03 | locus YCL069W, strain vba3, active compounds read low 1.03 | locus YCR088W, strain abp1, active compounds read low 1.03 | locus YDL005C, strain med2, active compounds read low 1.04 | locus YDL040C, strain nat1, active compounds read low 1.03 | locus YDR001C, strain nth1, active compounds read low 1.03 | locus YDR069C, strain doa4, active compounds read low 1.02 | locus YDR137W, strain rgp1, active compounds read low 1.07 | locus YDR159W, strain sac3, active compounds read low 1.01 | locus YDR195W, strain ref2 1.02 | locus YDR297W, strain sur2, active compounds read low 1.02 | locus YDR334W, strain swr1, active compounds read low 1.03 | locus YDR335W, strain msn5, active compounds read low 1.03 | locus YDR392W, strain spt3, active compounds read low 0.935 | locus YEL003W, strain gim4, active compounds read low 1.03 | locus YEL037C, strain rad23, active compounds read low 1.02 | locus YEL061C, strain CIN8 (second series), active compounds read low 1.03 | locus YER015W, strain faa2, active compounds read low 1.04 | locus YER016W, strain bim1, active compounds read low 1.04 | locus YER111C, strain swi4, active compounds read low 1.03 | locus YER155C, strain BEM2 (second series), active compounds read low 1.02 | locus YFR010W, strain ubp6, active compounds read low 1.03 | locus YGL167C, strain pmr1, active compounds read low 1.03 | locus YGL173C, strain kem1, active compounds read low 1.03 | locus YGL227W, strain vid30, active compounds read low 1.03 | locus YGL240W, strain doc1, active compounds read low 1.02 | locus YGL253W, strain hxk2, active compounds read low 1.05 | locus YHR013C, strain ard1, active compounds read low 1.07 | locus YHR027C, strain rpn1, active compounds read low 1.03 | locus YHR142W, strain chs7, active compounds read low 1.04 | locus YJL092W, strain hpr5, active compounds read low 1.03 | locus YJL095W, strain BCK1 (second series), active compounds read low 1.03 | locus YJL115W, strain asf1, active compounds read low 1.02 | locus YJL129C, strain trk1, active compounds read low 1.06 | locus YJL154C, strain vps35, active compounds read low 1.02 | locus YJL164C, strain tpk1, active compounds read low 1.01 | locus YJL166W, strain qcr8, active compounds read low 1.05 | locus YJL187C, strain SWE1, active compounds read low 1.04 | locus YKL160W, strain elf1, active compounds read low 1.04 | locus YKR026C, strain gcn3, active compounds read low 1.03 | locus YKR091W, strain srl3, active compounds read low 1.02 | locus YLL001W, strain dnm1, active compounds read low 1.05 | locus YLL026W, active compounds read low 1.02 | locus YLL041C, strain sdh2, active compounds read low 1.02 | locus YLR027C, strain aat2, active compounds read low 1.02 | locus YLR221C, strain rsa3, active compounds read low 1.03 | locus YLR258W, strain gsy2, active compounds read low 1.01 | locus YLR262C, strain YPT6 (second series), active compounds read low 1.05 | locus YLR320W, strain mms22, active compounds read low 1.04 | locus YLR342W, strain FKS1, active compounds read low 1.03 | locus YLR357W, strain rsc2, active compounds read low 1.05 | locus YLR370C, strain arc18, active compounds read low 1.03 | locus YLR384C, strain iki3, active compounds read low 1.02 | locus YML120C, strain ndi1, active compounds read low 1.03 | locus YMR058W, strain fet3, active compounds read low 1.03 | locus YMR125W, strain sto1, active compounds read low 1.04 | locus YMR129W, active compounds read low 1.03 | locus YMR205C, strain PFK2, active compounds read low 1.05 | locus YMR231W, strain pep5, active compounds read low 1.03 | locus YNL071W, strain lat1, active compounds read low 1.04 | locus YNL209W, strain ssb2, active compounds read low 1.02 | locus YNL248C, strain rpa49, active compounds read low 1.06 | locus YNL322C, strain KRE1 (second series), active compounds read low 1.03 | locus YNR049C, strain mso1, active compounds read low 1.02 | locus YOR001W, strain rrp6, active compounds read low 0.987 | locus YOR070C, strain gyp1, active compounds read low 1.02 | locus YOR080W, strain dia2, active compounds read low 1.02 | locus YOR083W, strain WHI5, active compounds read low 1.04 | locus YOR106W, strain vam3, active compounds read low 1.09 | locus YOR265W, strain rbl2, active compounds read low 1.01 | locus YOR270C, strain vph1, active compounds read low 1.11 | locus YOR290C, strain snf2, active compounds read low 1.03 | locus YPL051W, strain arl3, active compounds read low 1.04 | locus YPL078C, strain atp4, active compounds read low 1.06 | locus YPL106C, strain sse1, active compounds read low 1.01 | locus YPL240C, strain hsp82, active compounds read low 1.02

Reference: PubChem BioAssay AID1159580 (chemical genetic matrix, 2015)
